This is an account of results in article PMC5913336, “True equilibrium measurement of transcription factor-DNA binding affinities using automated polarization microscopy”.

For this assay, the target named is T1, Fkh (Drosophila melanogaster, UniProt P14734 209-300).
T1 sequence: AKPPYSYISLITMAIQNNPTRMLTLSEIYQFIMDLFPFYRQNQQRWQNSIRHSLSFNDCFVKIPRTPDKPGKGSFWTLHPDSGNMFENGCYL
Put plainly: FP; 33 mM phosphate pH 7.0, 90 mM NaCl, 0.01% Tween 20, 0.1 mM DTT, 0.5% agarose; room temperature. To be noted: tags: N-GST (pGEX-6P-1, kept); dsDNA, one strand shown.
Consider AGTTAAATATCGA, for which the binding signal is 6.39 Kd / Kd of best base at the position.

For the sequence AGTAAAATATTGA, the binding signal is 4.77 Kd / Kd of best base at the position.

As for AGCTAAATATTGA, the binding signal was 3.26 Kd / Kd of best base at the position.

AGTTAAATATTGT: the binding signal is 1.97 Kd / Kd of best base at the position.

On to AGTTAAATCTTGA, for which the binding signal is 14.3 Kd / Kd of best base at the position.

Turning to AGTTAAATGTTGA, the binding signal is 102 Kd / Kd of best base at the position.

Turning to ATTTAAATATTGA, the binding signal was 1.06 Kd / Kd of best base at the position.

As to AATTAAATATTGA, the binding signal was 2.06 Kd / Kd of best base at the position.

As to AGTTAAATACTGA, the binding signal is 27.4 Kd / Kd of best base at the position.

AGTTAAATATGGA: the binding signal is 3.07 Kd / Kd of best base at the position.

For AGTCAAATATTGA, the binding signal was 3.44 Kd / Kd of best base at the position.

On to TGTTAAATATTGA, for which the binding signal was 1.33 Kd / Kd of best base at the position.

For the sequence AGTTAAATAGTGA, the binding signal was 2.35 Kd / Kd of best base at the position.

Take AGTTAAATATTAA: the binding signal is 1.49 Kd / Kd of best base at the position.

With AGTTAAATATTGC, the binding signal is 2.76 Kd / Kd of best base at the position.

Regarding AGTTAACTATTGA, the binding signal was 10.2 Kd / Kd of best base at the position.

For ACTTAAATATTGA, the binding signal was 7.14 Kd / Kd of best base at the position.

On to AGTTAAAAATTGA, for which the binding signal was 18.5 Kd / Kd of best base at the position.

On to AGGTAAATATTGA, for which the binding signal is 1.27 Kd / Kd of best base at the position.

In the case of CGTTAAATATTGA, the binding signal was 8.05 Kd / Kd of best base at the position.

As to GGTTAAATATTGA, the binding signal is 6.61 Kd / Kd of best base at the position.

Consider AGTTAAGTATTGA, for which the binding signal was 37.9 Kd / Kd of best base at the position.

In the case of AGTGAAATATTGA, the binding signal was 6.68 Kd / Kd of best base at the position.

Turning to AGTTAAAGATTGA, the binding signal was 14.9 Kd / Kd of best base at the position.

By Kd is commonly meant the equilibrium constant for the complex coming apart. Low readings indicate tighter binding, high ones weaker binding. Sequence AGTTAAATATTGA registered a Kd of around 17 nM.

As to AGTTACATATTGA, the binding signal is 4.6 Kd / Kd of best base at the position.

On to AGTTTAATATTGA, for which the binding signal is 32.1 Kd / Kd of best base at the position.

Consider AGTTAATTATTGA, for which the binding signal was 6.31 Kd / Kd of best base at the position.

Turning to AGTTAAATATTCA, the binding signal is 2.02 Kd / Kd of best base at the position.

Regarding AGTTAGATATTGA, the binding signal is 60.9 Kd / Kd of best base at the position.

As for AGTTAAACATTGA, the binding signal is 29.1 Kd / Kd of best base at the position.

For the sequence AGTTAAATTTTGA, the binding signal is 7.9 Kd / Kd of best base at the position.

As for AGATAAATATTGA, the binding signal was 1.16 Kd / Kd of best base at the position.

Take AGTTAAATATTTA: the binding signal was 1.68 Kd / Kd of best base at the position.

As to AGTTAAATATAGA, the binding signal is 1.73 Kd / Kd of best base at the position.

Turning to AGTTAAATATTGG, the binding signal was 1.17 Kd / Kd of best base at the position.

As for AGTTCAATATTGA, the binding signal is 2.55 Kd / Kd of best base at the position.

Take AGTTATATATTGA: the binding signal was 18.4 Kd / Kd of best base at the position.

For AGTTGAATATTGA, the binding signal was 59.1 Kd / Kd of best base at the position.

Regarding AGTTAAATAATGA, the binding signal was 2.19 Kd / Kd of best base at the position.
